# Assay outcomes as filed in PubChem.
# An excerpt weighted towards active compounds, which were near 12% of everything screened.
# FMDV antiviral: High Throughput Screening for Foot and Mouth Disease Virus Antivirals; FMDV antiviral cell-based qHTS; Potency, µM (series often up to 57.9 µM), for the others: at the highest dose activity change, negative = inhibition, most hits filed as inhibitors; 410,000 compounds, 1.2% hits; AID 1159524, 2015; calls by dose curve; tested in HEK293T cells; also: read-out not given here; potency is read from the fitted curve at half-maximal effect; % is scaled to controls: 0 for no effect and ±100 for the full control effect; nearly all actives have a fitted effect of over 45% in size
# Shiga toxin inh: A qHTS for Small Molecule Inhibitors of Shiga Toxin | Vero cells, Shiga toxin protein synthesis inhibition reporter | inhibition, % at 38.7 µM | 290,000 compounds, 9.2% hits; in the data active = inhibition mostly above about 28%, no sharp cut-off; inactive = mostly below about 43%; also: 0% is about no effect
# Cycloheximide cs: Cycloheximide Counterscreen for Small Molecule Inhibitors of Shiga Toxin; cell reporter, cycloheximide protein synthesis inhibition counterscreen; max response, %; 300,000 compounds, 12% hits; AID 2314, 2010; in the data active = max response mostly above about 13%, no sharp cut-off; inactive = mostly below about 14%; also: read at 38.3 µM for the half of the compounds with a filed dose; 0% is about no effect
# Sm TGR block: qHTS Assay for the Inhibitors of Schistosoma Mansoni Peroxiredoxins | purified TGR, DTNB reduction, TNB absorbance 405 nm | Potency, µM (doses to about 114 µM), for inactives: at the highest dose activity change, negative = inhibition, hits mostly inhibitors | 360,000 compounds, 3% hits | AID 485364, 2010; active = well fitted inhibition curve with a large enough effect; also: potency is read from the fitted curve at half-maximal effect; % is scaled to controls: 0 for no effect and ±100 for the full control effect; nearly all actives have a fitted effect of over 60% in size
#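 Kinetic colorimetric format: TGR-catalysed, NADPH-driven DTNB reduction monitored via TNB absorbance. Enzyme dispensed at 20 nM; compound exposure 15 min at room temperature before reaction start.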
# Starred values were filed as active, the others as inactive; ? = inconclusive; . = not tested or not shown; + = active, no number.
SMILES,FMDV antiviral,Shiga toxin inh,Cycloheximide cs,Sm TGR block
O=C(/C=C/c1cccs1)Nc1nc(-c2ccccc2)cs1,-47%,63*,40*,-1%
CC(C)CCn1c(SCc2cccc(F)c2)nc2ccsc2c1=O,-5%,.,.,4%
O=C(OCC1CC(c2ccccn2)=NO1)c1ccc(Br)cc1 (stereo not given),.,41,56*,-1%
O=C(Nc1ccccc1C(=O)O)c1cccc(F)c1,5%,.,.,.
COc1cc(C2NC(=S)NC(C)=C2C(=O)Nc2ccc(C)cc2)ccc1O (stereo not given),15%,71*,45*,4%
Cc1ccccc1NC(=O)Nc1cc(-c2ccccc2)nn1C,32%,82*,36*,0%
Cc1cc(C(=O)Cn2nc(C(=O)O)c3ccccc3c2=O)c(C)n1-c1ccccc1,-7%,95*,59*,0%
Cc1nc(CN(C)C(=O)CC2C(=O)NCCN2Cc2ccc(-c3ccccc3)cc2)cs1 (stereo not given),?,26*,18,0%
Cc1c(C(=O)NCCCN2CCOCC2)oc2c1C1(CCC2)SCCS1,11%,+,7,25%
C=CCOC(=O)C1=C[C@H](C2CCCCC2)C[C@H](OCc2ccc(CO)cc2)O1,63%,.,.,.
Cc1ccc(NC(=O)c2cc(-c3ccco3)on2)cc1C,50%,99*,38*,-32%
COC(=O)C(Sc1nc(C)cc(C)c1C#N)c1ccccc1 (stereo not given),.,2,18,-6%
CC(C)(C)NC(=O)NC(=O)CSc1ncn[nH]1,1%,2,3,-5%
Cc1ccc(-n2ncc3c(NCc4ccccn4)ncnc32)c(C)c1,-19%,11,10,0%
Cc1ccc(O)c(NS(=O)(=O)c2cccc3nsnc23)c1,9%,-4,14*,-9%
CCOCCCNC(=O)c1ccc2c(=O)n(CCc3ccccc3)c(=O)[nH]c2c1,8%,.,.,6%
COc1cc(NC(=O)CC(C)S(=O)(=O)c2cc3c4c(c2)CCN4C(=O)CC3)cc(OC)c1 (stereo not given),-19%,.,.,3%
Nc1nnc(SCC(=O)Nc2ccc(N3CCOCC3)c(Cl)c2)s1,0%,34,21*,2%
Cc1c(C(=O)Nc2ccc(F)cc2)nnn1-c1cccc(C(F)(F)F)c1,-16%,49*,47*,1%
CCOc1ccc(OCC(=O)c2c(O)c3ccccc3oc2=O)cc1,4%,43,3,18µM*
COc1ccc(NC(=O)CCc2c(C)nc3cc(-c4cccc(F)c4)nn3c2C)cc1Cl,-30%,.,.,-1%
O=C1c2ccccc2S(=O)(=O)N1CCOc1ccccc1,39%,56,35*,-17%
C/C(=N\OC(=O)c1ccc(Cl)cc1)c1sc(-c2ccccc2)nc1C,33%,22,19,3%
O=C(Nc1nc2ccccc2n1CCN1CCCC1)C1CCCCC1,-16%,-48,-2,1%
C/C=C/c1ccc(OC(C)[C@@H](O)c2ccc(O)c(OC)c2)c(OC)c1 (stereo not given in full),-18%,.,.,.
SMILES,FMDV antiviral,Shiga toxin inh,Cycloheximide cs,Sm TGR block
Cc1ccc2oc(=O)c(/C=C(\O)c3cccs3)nc2c1,-2%,77*,72*,-20%
c1ccc(-n2ncc3c(NCc4ccco4)ncnc32)cc1,40%,85*,53*,?
Cc1ccc2c(c1)sc1nc(-c3cc4cc(Cl)ccc4oc3=O)cn12,-7%,.,.,9%
COc1ccc2c(c1)Cc1sc(NC(=O)c3cccc(F)c3)nc1-2,-12%,.,.,-23%
O=C(O)[C@@H]1C[C@H](CP(=O)(O)O)CCN1,-22%,.,.,.
O=C1C2C3C=CC(CO)(O3)C2C(=O)N1c1ccc(-c2ccccc2)cc1 (stereo not given),.,46,23*,0.5µM*
COc1ccc(Nc2ncnc3c2cnn3-c2ccc(C)cc2)cc1Cl,-4%,.,.,6%
Cc1cccc(-n2nnc(C(=O)Nc3ccc(F)cc3)c2N)c1,22%,79*,51*,1%
CCCOc1ccc(-c2nnn(CC(=O)OCC)n2)cc1,10%,44,20*,-2%
Cc1cc(-c2ccc(C(C)C)c(S(=O)(=O)NCc3ccco3)c2)on1,61%,34*,30*,?
COc1ccccc1NC(=O)NNC(=O)COc1ccc2ccccc2c1,?,-38,24*,2%
Oc1c(/C=N/c2ccccn2)sc2ccccc12,-15%,61*,40*,?
O=C(c1ccco1)N(Cc1cc2cc3c(cc2nc1N1CCOCC1)CCC3)CC1CCCO1 (stereo not given),10%,.,.,.
Cc1cc(NC(=S)Nc2cccc3ccccc23)n[nH]1,5%,70*,28*,?
CCc1ccc(-c2nc(SCC(=O)N3CCOCC3)n[nH]2)cc1,30%,29*,11*,4%
COCCCNC(=O)c1cc2c(=O)oc3ccc(C)cc3c2s1,4%,.,.,-13%
